Our source for the PBM binding z-score values is the supplement of paper PMC6555819.

The subject of the assay is PPARg:RXRa 270nM:90nM, anti-RXR (NR concentration 270 nM, RXRa partner concentration 90 nM). Description: PBM binding z-score (relative to random genomic background probes); higher = stronger binding; sequences stand for … in GC…GCGATTGACAGCGTAGAATGAAGG
An outline of the steps:
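On custom Agilent 4×180K arrays, double-stranded probes with 34-nt variable regions carried direct-repeat seeds, single-nucleotide variants, half-site ablations or random human genomic background. Ligand-free nuclear receptor dimers were applied for 1 h, and binding was read with antibodies against each partner (one per run). Binding z-scores come from regression-normalized fluorescence, with the random background probes as reference.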
In the case of CGAACTAGGTAACCAGGACAGTGAAGAGGTTGGA, the PBM binding z-score was determined as 2.
The sequence CGAACTAGGTCAAAGGACAGTTAAAGGCGACGTA returned a PBM binding z-score of 8.8.
For the sequence CGAACTAGGTCAAAGGACAGTGCAAGGCGACGTA, the PBM binding z-score is 8.27.
On to CGAACTAGGTTACCAGGACAGTGAAGAGGTTGGA, for which the PBM binding z-score was 3.65.
CGAACTAGGTCACCAGGAGAGTGAAGAGGTTGGA had a PBM binding z-score of 6.73.
In the case of ATATGTAGGTTAGGGTCATCCAGAAAGTAGGGAA it was 6.66; in that of CGAACTAGGTCACCCGGACAGTGAAGAGGTTGGA, 6.77; in that of ATATGTAGGTTTGGGTCATTCAGAAAGTAGGGAA, 2.64.
Next, CGAACTAGGTCAAAGGACAGGGAAAGGCGACGTA: 8.79; CGAACTAGGTCACAGGACAGTGAAAGGCGACGTA: 7.37; CGAAATAGGTCACCAGGACAGTGAAGAGGTTGGA: 7.47.
In the case of CGAACTAGGTCGAAGGACAGTGAAAGGCGACGTA it was 5.69.
In turn, CGAACTAGTTCAAAGGACAGTGAAAGGCGACGTA came in with a PBM binding z-score of 3.51.
For the sequence ATATGTAGGTTATGGTCATTCAGAAAGTAGGGAA, the PBM binding z-score was 4.06.
With CGAACTAGGTTAAAGGACAGTGAAAGGCGACGTA, the PBM binding z-score stood at 7.53.
Next, CGAACTAGGTCAAAGGACAGAGAAAGGCGACGTA: 8.77.
Next, CGAACTAGGTCACCAGGACAGTGATGAGGTTGGA: 6.62; ATATGTAGGTTAGGGTCATGCAGAAAGTAGGGAA: 6.66; CGAACTAGGTCAAAGGACAGTGACAGGCGACGTA: 8.72.
For CGTACTAGGTCAAAGGACAGTGAAAGGCGACGTA, the PBM binding z-score is 7.95.
With ATACGTAGGTTAGGGTCATTCAGAAAGTAGGGAA, the PBM binding z-score was 3.41.
Next, ATATGTAGGTTAGGGTCATTAAGAAAGTAGGGAA: 6.59; CGAACTAGGTGACCAGGACAGTGAAGAGGTTGGA: 3.34.
Take CGAACTAGGTCATAGGACAGTGAAAGGCGACGTA: the PBM binding z-score was 7.62.
Next, CGAGCTAGGTCAAAGGACAGTGAAAGGCGACGTA: 6.04; ATATGTAGGTGAGGGTCATTCAGAAAGTAGGGAA: 6.55; ATAGGTAGGTTAGGGTCATTCAGAAAGTAGGGAA: 4.89.
In the case of AGATGTAGGTTAGGGTCATTCAGAAAGTAGGGAA it was 6.27.
Next, AAATGTAGGTTAGGGTCATTCAGAAAGTAGGGAA: 6.63; CGAACTAGGTCAAAGGAAAGTGAAAGGCGACGTA: 7.07; CGAACTAGGTCACCAGGACATTGAAGAGGTTGGA: 7.05.
On to CGAACTAGGTCAAAGGACAGTCAAAGGCGACGTA, for which the PBM binding z-score came to 8.68.
Next, CGAAATAGGTCAAAGGACAGTGAAAGGCGACGTA: 8.26; ATATGAAGGTTAGGGTCATTCAGAAAGTAGGGAA: 4.02; ATATGTGGGTTAGGGTCATTCAGAAAGTAGGGAA: 6.42.
In the case of CGAACTAGGTCAAAGGACAGTAAAAGGCGACGTA it was 8.18; in that of ATATGTAGGTTAGGGGCATTCAGAAAGTAGGGAA, 5.21.
Next, CGAACTAGGTCACCAGGCCAGTGAAGAGGTTGGA: 7.15; CGAACTAGGTCACCAAGACAGTGAAGAGGTTGGA: 6.46.
